Assay results taken from PubChem BioAssay AID602350 (Broad Institute, 2012).
Measured potencies and affinities stand elsewhere. The source made the active and inactive calls.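 The calls were made as follows: active = absorbance falls by 30% or more versus neutral controls, with a potency fitted within twice the top valid dose; inconclusive = no clear call, values can overlap the other calls; inactive = change opposite to expected direction, plus the rest.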

Each molecule was assayed against Protein disulfide-isomerase (Homo sapiens) (UniProt P07237) (assay: PDI inhibitors, insulin aggregation turbidity, dose response, biochemical, absorbance, cherry-picked samples (AID 602350)). Conditions: recombinant PDI insulin aggregation, absorbance 650 nm, 90 min; series mostly up to 19.5 µM.
Protein disulfide-isomerase (Homo sapiens), sequence (P07237 whole entry, looked up): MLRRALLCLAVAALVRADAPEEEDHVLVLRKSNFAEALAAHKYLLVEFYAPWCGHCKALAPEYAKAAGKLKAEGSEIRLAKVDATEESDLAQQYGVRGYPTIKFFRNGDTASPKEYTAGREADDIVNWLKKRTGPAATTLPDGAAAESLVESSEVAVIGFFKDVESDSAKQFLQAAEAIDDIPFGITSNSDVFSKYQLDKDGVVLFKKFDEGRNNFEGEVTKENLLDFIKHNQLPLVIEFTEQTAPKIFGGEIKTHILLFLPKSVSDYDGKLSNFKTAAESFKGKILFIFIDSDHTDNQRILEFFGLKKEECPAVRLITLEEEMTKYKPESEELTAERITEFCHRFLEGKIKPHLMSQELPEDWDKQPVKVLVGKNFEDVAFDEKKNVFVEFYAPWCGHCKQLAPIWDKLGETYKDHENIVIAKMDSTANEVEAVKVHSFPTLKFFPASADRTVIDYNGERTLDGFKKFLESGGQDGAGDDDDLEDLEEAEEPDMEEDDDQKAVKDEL

outcome, inactive:
NC1=NC[C@H](Cc2ccc(O)cc2)N1CC1CCCCC1, Cc1c(C(=O)N2CCOCC2)sc2ncn(CC(=O)N3CCC(C)CC3)c(=O)c12, C=CCNc1ncnc2c1ncn2[C@H]1CN(Cc2cccc3ccccc23)C[C@@H](CO)O1, CCOC(=O)c1c(CN2CCN(C)CC2)n(C)c2cc(Br)c(OC)cc12, Cc1c(O)ccc2c(CN3CCN(Cc4ccccc4)CC3)cc(=O)oc12, Cc1noc(C)c1S(=O)(=O)Nc1ccc2c(c1)CC(=O)N([C@@H](C)CO)C[C@@H](C)[C@@H](CN(C)S(=O)(=O)c1ccc(F)cc1)O2, Cc1ccc(-c2cc(C(=O)NNC(=O)c3csc(N4CCOCC4)n3)c3ccccc3n2)cc1, CC(=O)OCC(=O)NCc1ccc2c(c1)OCO2, O=C(NCCN1CCOCC1)c1cccnc1SCc1ccccc1Cl, COc1ccc(CCNC(=O)c2cc(S(=O)(=O)N(C)C)ccc2N2CCCC2)cc1, O=C1/C(=C\c2ccc(O)cc2)CCC1CNc1ccc(Cl)cc1 (centres undefined), C=CC[C@H](CC(=O)N(CCO)Cc1ccccc1)C(=O)N[C@H](COC(=O)[C@@H](CC=C)Cc1ccc(F)cc1)Cc1c[nH]c2ccccc12, CC1CCc2sc(C(=O)N/N=C/C3CCCCC3)cc2C1 (centres undefined), O=C(Nc1ccc(Br)cc1F)c1cccnc1, Cc1nc(C(=O)Nc2cccc(Cl)c2Cl)nn1-c1cc(OC(C)C)c(Cl)cc1Cl, c1ccc(Cn2nnc3c(Nc4ccc5c(c4)OCO5)nc(C4CC4)nc32)cc1, O=C(Nc1nc2ccccc2s1)c1cccc(S(=O)(=O)N2CCc3ccccc32)c1, Cn1nnnc1SCC(=O)Nc1cc(C(F)(F)F)ccc1N1CCOCC1, Cc1noc(C)c1S(=O)(=O)Nc1ccc2c(c1)CC(=O)N([C@H](C)CO)C[C@H](C)[C@H](CN(C)S(C)(=O)=O)O2, C[C@@H]1CN([C@H](C)CO)C(=O)Cc2cc(NC(=O)Nc3ccccc3)ccc2O[C@H]1CN(C)Cc1ccccc1, Cc1ccc(C)c(NS(=O)(=O)c2c(C)nn(C)c2C)c1, O=C(NCc1ccccn1)Nc1cccc(Cl)c1, Cc1ccc(CN(c2ccc(C(=O)Nc3ccc4c(c3)OCO4)cc2)S(C)(=O)=O)cc1, COC(=O)c1ccc(COC(=O)CSCC(=O)Nc2ccc(C)cc2C)cc1, O=C(c1ccc(NS(=O)(=O)c2ccccc2)cc1)N1CCOCC1, NC(=O)c1ccc(NC(=O)COC(=O)c2ccc(Br)c(S(=O)(=O)N3CCOCC3)c2)cc1, CC(=O)Nc1cccc(NC(=O)CCc2ccccc2)c1, COc1ccc(Cl)cc1NC(=O)COC(=O)C1CC1, COc1cc(C(=O)N2CCN(C/C=C/c3ccccc3)CC2)cc(OC)c1OC, COc1cc2c(cc1OC)C1C(C(=O)Nc3ccccc3N3CCN(C)CC3)c3ccccc3C(=O)N1CC2 (centres undefined), Cc1ccc(C2=Nc3ccccc3SC(c3cccc([N+](=O)[O-])c3)C2)cc1 (centres undefined), CC[C@]12c3[nH]c4cc(-c5ccco5)ccc4c3CCN1C(=O)[C@@H](CC(=O)NCc1ccc(OC)c(OC)c1)C[C@@H]2C(=O)N1CCN(C(=O)C2CC2)CC1, CC(C)Cn1c(N)c(C(=O)COC(=O)c2ccc(O)cc2)c(=O)n(C)c1=O, COc1ccc(OCCN2CCC(C(=O)NC(c3ccsc3)c3ccccc3C)CC2)cc1 (centres undefined), CCOc1cc(N2CCOCC2)c(OCC)cc1NC(=O)Cc1ccccc1OC, O=C(OCc1ccc(-c2ccccc2)cc1)c1cccc(O)c1, CCOC(=O)c1c(CN(C)C)n(-c2ccc(C)cc2)c2cc(Br)c(O)cc12, CC(=O)N(C)C1(c2nnnn2CCOC(=O)Nc2ccc(Cl)cc2)CCCCC1, CCCCn1c(N)c(N(CC(C)C)C(=O)c2cc(-c3ccncc3)nc3ccccc23)c(=O)[nH]c1=O
